Test results from paper PMC5540273 (PLoS ONE, 2017).

Assays:
Conditions in all cases: concentration: 1 μM, replicates: in singlicate; n = 1
IKK-alpha = tested on: T1, IKK-alpha
T1 construct: gene CHUK

IKK-beta = tested on: T2, IKK-beta
T2 construct: gene IKBKB

IKK-epsilon = tested on: T3, IKK-epsilon
T3 construct: gene IKBKE

INSRR = tested on: INSRR
INSR = tested on: INSR
IRAK1 = tested on: IRAK1
IRAK3 = tested on: IRAK3
IRAK4 = tested on: IRAK4
ITK = tested on: ITK
[1] = tested on: JAK1(JH1domain-catalytic)
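Also: KINOMEscan kinase panel screen.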

SMILES | %Inh (IKK-alpha) [%] | %Inh (IKK-beta) [%] | %Inh (IKK-epsilon) [%] | %Inh (INSRR) [%] | %Inh (INSR) [%] | %Inh (IRAK1) [%] | %Inh (IRAK3) [%] | %Inh (IRAK4) [%] | %Inh (ITK) [%] | %Inh [1] [%]
c1ccc(Oc2ccc(Nc3ccnc4cc(-c5ccc(CNCCN6CCOCC6)o5)ccc34)cc2)nc1 [GW567145] | 28 | 0 | 27 | 0 | 11 | 20 | 0 | 0 | 0 | 5
c1ccc(-c2cnc3nccnn23)cc1 [AH20685] | 49 | 1 | 5 | 0 | 24 | 0 | 1 | 8 | 2 | 0
C[C@@H]1CC[C@@H](C(=O)Nc2ccccc2)CN1c1cc(-c2ccc3c(N)n[nH]c3c2)nc(N)n1 [GSK2286062] | 0 | 0 | 25 | 0 | 25 | 0 | 0 | 0 | 1 | 2
Cc1cccc(NC(=O)Nc2ccc(Oc3ncnc4ccn(C)c34)cc2)c1 | 27 | 8 | 0 | 0 | 0 | 0 | 0 | 0 | 0 | 0
COc1ccc(Nc2nccc(NCCNC(=O)c3cc4ccccc4s3)n2)cc1 [GSK1379896] | 0 | 0 | 0 | 0 | 0 | 0 | 0 | 0 | 8 | 5
Nc1ncc(-c2cccnc2)c2scc(-c3ccc4c(c3)CCN4C(=O)Cc3ccccc3)c12 [GSK683281] | 0 | 11 | 46 | 0 | 0 | 10 | 17 | 5 | 18 | 19
COc1ccc(Nc2nccc(N3CCC(NC(=O)Nc4cccc(OC)c4)C3)n2)cc1 (centres unmarked) [GSK1379742] | 24 | 19 | 0 | 0 | 0 | 0 | 15 | 6 | 11 | 12
COc1cc(Nc2nccc(N3CCC(NC(=O)Nc4cccc(C(C)=O)c4)C3)n2)cc(OC)c1OC (centres unmarked) [GSK1379753] | 0 | 10 | 20 | 0 | 1 | 77 | 86 | 40 | 34 | 0
O=C(Nc1cccc(Oc2ccc3nc(NC(=O)C4CC4)cn3n2)c1)c1ccccc1C(F)(F)F | 0 | 0 | 0 | 0 | 0 | 0 | 5 | 0 | 0 | 8
COC(=O)Nc1nc2cc(Oc3ccc(NC(=O)Nc4cc(C(F)(F)F)ccc4F)cn3)ccc2[nH]1.Cl.Cl [GW681170] | 66 | 17 | 0 | 0 | 0 | 49 | 0 | 3 | 0 | 30
Cc1ccc(C)c(NC(=O)NC2CCN(c3ccnc(Nc4ccc(F)cc4)n3)C2)c1 (centres unmarked) [GSK1379720] | 32 | 18 | 3 | 0 | 0 | 40 | 0 | 20 | 5 | 12
